Source: PubChem BioAssay (NCATS)
Records with an inconclusive call do not appear. The source made the active and inactive calls. Unless noted, calls follow the shape of the dose curve; as a rule, active = well fitted curve in the direction sought with a large enough effect; inconclusive = small, poorly fitted or top-dose-only effect, or another doubt; inactive = no such curve, though single readings can be large; an effect the other way counts as inactive or inconclusive.

Columns and labels:
[1] = target: DNA polymerase III PolC-type (Bacillus subtilis (strain 168)) (UniProt P13267); assay: qHTS Validation Assay for the Inhibitors of DNA Replication in Gram-Positive Bacteria (AID 485295);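 also: PicoGreen fluorescence of double-stranded DNA made on primed circular M13 template; series mostly up to about 57 µM; 0% = DMSO wells and -100% = EDTA-quenched background wells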
Method in brief: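 Reconstituted B. subtilis Pol III holoenzyme (PolC, beta clamp, SSB, primase) preincubated with compound, then M13Gori single-stranded circular template with dNTPs/NTPs added; room temperature reaction. Stopped with EDTA/PicoGreen; dsDNA fluorescence read, EDTA as full-inhibition control.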

[2] = target: Tumor susceptibility gene 101 protein (Homo sapiens) (UniProt Q99816); assay: qHTS Validation Assay for Iinhibitors of HIV-1 Budding by Blocking the Interaction of PTAP/TSG101 (AID 485342; calls by dose curve; also: 0% is about no effect)
Method in brief: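 Tsg101 binding domain (10 uM) with FITC-labeled PTAP peptide (50 nM) in HEPES pH 7.5 buffer, 20 min at r.t. with compounds. Binding measured by fluorescence polarization.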

[3] = qHTS Validation Assay to Find Inhibitors of Chronic Active B-Cell Receptor Signaling (AID 485345; active = well fitted curve in the direction sought with a large enough effect in the main read-out, with a control signal flat, not every such curve was filed as active;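 also: 0% = untreated basal cells and 100% = 10 µM MG-132 proteasome inhibitor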)
Method in brief: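 TMD8 ABC-DLBCL cells stably carrying doxycycline-inducible IkappaBalpha–green luciferase fusion plus unfused red luciferase; compounds 46 uM to 3 nM, 4 h at 37C with doxycycline. Corrected green/red luminescence ratio normalized to 10 uM MG-132 and basal cell wells; curves fitted.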

[4] = target: Beta-2 adrenergic receptor (Homo sapiens) (UniProt P07550); assay: qHTS validation assay of beta-arrestin-biased ligands of beta2-adrenergic receptor (AID 485366); also: 0% is about no effect
Method in brief: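 Tango cells (recombinant beta2-AR with recombinant beta-arrestin; recruitment releases tTA driving luciferase) were treated with compounds titrated up to 46 microM for 18 hr at 37 degrees C. Luminescence gave %Activity, and concentration-response curves were curve-classified.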

[5] = target: Thioredoxin reductase 1, cytoplasmic (Rattus norvegicus) (UniProt O89049); assay: qHTS Assay for Substrates of Mammalian Selenoprotein Thioredoxin Reductase 1 (TrxR1) (AID 488772);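 also: NADPH fluorescence in the first read after selenite addition and not the 8 min delta; a drop in NADPH fluorescence below the no-compound background marks a TrxR1 substrate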; also: potency is read from the fitted curve at half-maximal effect
Method in brief: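 Quantitative HTS in Tris-HCl buffer at pH 7.5 with EDTA and Tween-20, using rat TrxR1, 400 uM NADPH and 400 uM selenite (final). A fall in initial NADPH fluorescence relative to background marked substrate behaviour.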

[6] = target: Thioredoxin reductase 1, cytoplasmic (Rattus norvegicus) (UniProt O89049); assay: qHTS Assay for Inhibitors of Mammalian Selenoprotein Thioredoxin Reductase 1 (TrxR1) (AID 488773); details: Potency: inhibition; also: nearly all actives have a fitted effect of over 40% in size; also: potency is read from the fitted curve at half-maximal effect
Method in brief: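 Steps: enzyme (90 nM) plus NADPH (400 uM final), 5 min at ~22 deg C; compound added, 15 min; selenite (400 uM final) added; fluorescence followed for 8 min. Concentration-response curves derived from the normalized delta values.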

[7] = target: Flap endonuclease 1 (Homo sapiens) (UniProt P39748); assay: qHTS Validation Assay for the Inhibitors of Human Flap endonuclease 1 (FEN1) (AID 488816); also: % is scaled to controls: 0 for no effect and ±100 for the full control effect
Method in brief: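 Human FEN1 (10 nM) preincubated 15 min at room temperature with compounds, then flap DNA substrate added at 50 nM final. Fluorescence read at 0 and 15 min; concentration-response fitted with four-parameter Hill equation.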

[8] = target: M-phase phosphoprotein 8 (Homo sapiens) (UniProt Q99549); assay: qHTS Validation Assay for Inhibitors for MPP8 Chromodomain Interactions with Methylated Histone Tails (AID 488949); also: nearly all actives have a fitted effect of over 55% in size; also: potency is read from the fitted curve at half-maximal effect
Method in brief: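 MPP8 (50 nM) was pre-bound to 50 nM biotinylated H3(1-18)K9me3 peptide in PBS pH 7.4 with 0.01% Tween-20. Compounds were then added for 30 min at room temperature, and complex disruption was read by AlphaScreen with streptavidin donor and nickel-chelate acceptor beads.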

[9] = target: Chromobox protein homolog 1 (Homo sapiens) (UniProt P83916); assay: qHTS Validation Assay for Inhibitors of HP1-beta Chromodomain Interactions with Methylated Histone Tails (AID 488953); also: nearly all actives have a fitted effect of over 50% in size; also: potency is read from the fitted curve at half-maximal effect
Method in brief: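 50 nM HP1-beta + 50 nM biotin-H3(1-18)K9me3, PBS pH 7.4, 0.01% Tween-20, 30 min RT; compound added, 30 min RT; AlphaScreen beads 10 ug/mL final, 30 min dark; luminescence read.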

[10] = target: Methanococcus maripaludis chaperonin (MmCpn) (UniProt Q6LX38); assay: High-Throughput Screening for Modulators of Cytosolic Chaperonin Activity: MmCpn Primary Screen (AID 488978);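 also: 50 nM MmCpn enzyme hydrolysing 30 µM ATP at 37 °C; 0% is about no effect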
Method in brief: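 MmCpn at 50 nM final was preincubated 5 min at RT with compound. ATP was then added at 30 uM final for 10 min at 37 C. ADP formed was detected by Transcreener HTRF (665/590 nm).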

[11] = target: D(1A) dopamine receptor (Homo sapiens) (UniProt P21728); assay: HTS Assay for Allosteric Agonists of the Human D1 Dopamine Receptor: Primary Screen for Agonists (AID 488981); also: 0% is about no effect
Method in brief: (§1)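 Tetracycline-induced HEK293 Trex D1 cells with forced coupling to calcium, loaded with no-wash calcium dye; kinetic fluorescence read 180 s after compound addition for agonism, then a further 180 s after an EC20 dopamine challenge for potentiation.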

[12] = target: ATP-dependent 6-phosphofructokinase (Trypanosoma brucei brucei) (UniProt O15648); assay: qHTS Assay to Find Inhibitors of T. brucei phosphofructokinase: hit validation (AID 492961);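 also: luminescence reports ADP formed as PFK phosphorylates fructose-6-phosphate with ATP; series mostly up to about 51 µM; % is scaled to controls: 0 for no effect and ±100 for the full control effect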
Method in brief: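 Inhibition of parasite PFK is measured as reduced ADP formation, quantified via luciferase after ATP depletion. Assay used 0.1 mM ATP, 0.5 mM F6P, 1.25 nM enzyme, 45 min incubation.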

[13] = Validation screen for small molecules that induce genotoxicity in human embryonic kidney (HEK293T) cells expressing luciferase-tagged ELG1 (AID 493106); also: potency is read from the fitted curve at half-maximal effect
Method in brief: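 Luminescence from an ELG1-luciferase fusion serves as the read-out, rising when genetic stress elevates ELG1 protein. HEK293T reporter cells (2,000 per well) received 23 nL compound, incubated 16 hr at 37 °C, then ONE-Glo for 30 min at room temperature.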

[14] = Nrf2 qHTS screen for inhibitors: Validation (AID 493153; active = well fitted inhibition curve with a large enough effect in the main read-out, with a control signal flat, not every such curve was filed as active); details: viability change: measured here: cytotoxicity max response
Method in brief: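 Luminescence from an ARE-firefly luciferase reporter in A549 cells gives Nrf2 inhibition; an earlier CellTiter-Fluor fluorescent read flags cytotoxicity. Cells in 5% FBS OPTI-MEM received compound dilution series for 18-24 h at 37°C.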

[15] = qHTS for Inhibitors of Cell Surface uPA Generation: Validation Assay (AID 493164); also: 0% is about no effect
Method in brief: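 RAW 264.7 cells (4000/well) were plated overnight, then exposed for 18 h at 37 C, 5% CO2 to compounds in a 7-point 1:5 titration (2.45 nM–38.3 uM final). Intracellular ATP was read by ATP-Lite luminescence.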

[16] = target: Transient receptor potential cation channel subfamily V member 1 (Homo sapiens) (UniProt Q8NER1); assay: HTS Assay for Compounds that Act as Enhancers of the Vanilloid Receptor 1 (AID 488979); also: 0% is about no effect
Method in brief: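 TRPV1 cells loaded with Fluo-8 calcium dye; compound added and Ca2+ signal (ex 480/em 520 nm) followed 3 min, then capsaicin at EC20 added and read 2 more min to detect enhancement.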

[17] = target: D(1A) dopamine receptor (Homo sapiens) (UniProt P21728); assay: HTS Assay for Allosteric Agonists of the Human D1 Dopamine Receptor: Primary Screen for Potentiators (AID 488982); also: 0% is about no effect
Method in brief: as §1

[18] = Quantitative high throughput screen for delayed death inhibitors of the malarial parasite plastid, 96 hour incubation (AID 488745); also: potency is read from the fitted curve at half-maximal effect; nearly all actives have a fitted effect of over 70% in size
Method in brief: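 Infected erythrocytes were added to compound in Albumax-supplemented RPMI 1640 at 0.1% parasitemia and 2% hematocrit (final), incubated 96 h at 37 C under 5% CO2, then luciferase reagent was added and luminescence measured.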

[19] = target: Thyrotropin-releasing hormone receptor (Homo sapiens) (UniProt P34981); assay: qHTS for Small Molecule Agonists and Allosteric Enhancers of Human TRH Receptor: Validation Screen for Agonists (AID 493127;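 active = calcium activation more than 3 SD above the typical response in the agonist read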;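 also: intracellular calcium rise by fluo-8 fluorescence before TRH EC20 addition; 0% is about no effect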); details: TRH receptor agonist cell assay; at 2 µM; stronger effect = higher value
Method in brief: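 Cells 2000/well, 10% FCS, 18 h 33.5C/5% CO2 → fluo-8 Ca dye, RT 30 min–1.5 h → FDSS baseline 10 × 1 s → compound added → 230 cycles (1 s/cycle) agonist mode. TRH controls.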

Chain of Methanococcus maripaludis chaperonin (MmCpn) (Q6LX38 1-543): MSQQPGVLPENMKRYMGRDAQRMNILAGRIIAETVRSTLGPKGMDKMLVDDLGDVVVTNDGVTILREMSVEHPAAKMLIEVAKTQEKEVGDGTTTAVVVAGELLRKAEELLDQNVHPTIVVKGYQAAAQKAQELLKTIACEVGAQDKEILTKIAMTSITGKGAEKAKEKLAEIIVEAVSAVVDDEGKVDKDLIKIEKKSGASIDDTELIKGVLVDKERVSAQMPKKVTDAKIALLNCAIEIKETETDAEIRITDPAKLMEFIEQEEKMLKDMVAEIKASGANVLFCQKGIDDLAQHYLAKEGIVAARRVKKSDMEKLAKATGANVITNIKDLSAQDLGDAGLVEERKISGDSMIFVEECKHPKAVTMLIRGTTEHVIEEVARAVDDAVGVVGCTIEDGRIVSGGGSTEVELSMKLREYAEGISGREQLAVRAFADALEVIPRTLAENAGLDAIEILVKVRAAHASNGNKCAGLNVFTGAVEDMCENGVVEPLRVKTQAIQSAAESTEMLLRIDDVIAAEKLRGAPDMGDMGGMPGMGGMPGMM
Chain of Flap endonuclease 1 (Homo sapiens) (P39748 whole entry, looked up): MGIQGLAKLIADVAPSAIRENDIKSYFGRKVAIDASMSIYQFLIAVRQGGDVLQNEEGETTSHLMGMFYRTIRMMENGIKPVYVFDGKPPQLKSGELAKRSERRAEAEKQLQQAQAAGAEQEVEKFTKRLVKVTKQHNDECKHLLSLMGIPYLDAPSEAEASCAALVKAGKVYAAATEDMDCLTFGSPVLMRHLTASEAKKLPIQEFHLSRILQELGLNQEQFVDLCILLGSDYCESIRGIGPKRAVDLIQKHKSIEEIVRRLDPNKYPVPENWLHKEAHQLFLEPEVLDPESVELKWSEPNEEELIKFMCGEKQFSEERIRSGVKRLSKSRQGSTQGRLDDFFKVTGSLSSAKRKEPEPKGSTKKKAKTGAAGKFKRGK
Chain of ATP-dependent 6-phosphofructokinase (Trypanosoma brucei brucei) (O15648 whole entry, looked up): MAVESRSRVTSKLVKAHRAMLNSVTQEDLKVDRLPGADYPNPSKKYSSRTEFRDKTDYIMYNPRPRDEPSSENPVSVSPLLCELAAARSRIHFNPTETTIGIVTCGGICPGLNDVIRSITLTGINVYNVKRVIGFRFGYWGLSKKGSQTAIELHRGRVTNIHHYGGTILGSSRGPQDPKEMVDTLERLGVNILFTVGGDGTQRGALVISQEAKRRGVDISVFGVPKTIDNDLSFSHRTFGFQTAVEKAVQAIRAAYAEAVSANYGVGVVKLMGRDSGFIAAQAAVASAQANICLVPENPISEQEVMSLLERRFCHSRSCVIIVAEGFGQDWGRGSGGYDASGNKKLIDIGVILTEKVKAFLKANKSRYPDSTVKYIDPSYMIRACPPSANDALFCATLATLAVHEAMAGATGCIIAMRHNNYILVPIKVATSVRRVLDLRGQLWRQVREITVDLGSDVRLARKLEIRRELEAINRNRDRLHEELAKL
Chain of Thioredoxin reductase 1, cytoplasmic (Rattus norvegicus) (O89049 whole entry, looked up): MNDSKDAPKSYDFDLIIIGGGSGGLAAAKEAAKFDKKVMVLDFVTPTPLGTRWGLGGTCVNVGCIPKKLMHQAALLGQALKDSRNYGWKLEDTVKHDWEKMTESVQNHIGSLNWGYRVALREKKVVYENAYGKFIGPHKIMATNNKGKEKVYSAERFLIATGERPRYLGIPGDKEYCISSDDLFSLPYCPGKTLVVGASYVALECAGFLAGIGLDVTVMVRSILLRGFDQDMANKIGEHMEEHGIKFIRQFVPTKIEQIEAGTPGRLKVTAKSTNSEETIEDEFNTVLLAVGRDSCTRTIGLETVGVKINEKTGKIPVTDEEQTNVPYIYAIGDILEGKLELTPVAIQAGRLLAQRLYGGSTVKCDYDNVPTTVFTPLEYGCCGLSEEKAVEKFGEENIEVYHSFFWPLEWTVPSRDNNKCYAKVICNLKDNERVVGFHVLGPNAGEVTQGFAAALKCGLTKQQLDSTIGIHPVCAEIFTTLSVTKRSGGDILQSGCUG
Chain of Thyrotropin-releasing hormone receptor (Homo sapiens) (P34981 whole entry, looked up): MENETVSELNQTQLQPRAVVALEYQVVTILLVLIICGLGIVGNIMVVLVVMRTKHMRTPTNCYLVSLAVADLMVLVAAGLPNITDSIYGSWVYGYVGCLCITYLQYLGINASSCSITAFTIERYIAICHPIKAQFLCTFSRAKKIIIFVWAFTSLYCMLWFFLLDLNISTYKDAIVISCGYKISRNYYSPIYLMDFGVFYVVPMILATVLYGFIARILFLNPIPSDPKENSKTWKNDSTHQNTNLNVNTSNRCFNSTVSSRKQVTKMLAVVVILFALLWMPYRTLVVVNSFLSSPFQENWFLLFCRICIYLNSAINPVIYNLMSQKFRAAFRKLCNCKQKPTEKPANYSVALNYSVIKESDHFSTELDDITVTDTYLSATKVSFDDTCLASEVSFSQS
Chain of M-phase phosphoprotein 8 (Homo sapiens) (Q99549 whole entry, looked up): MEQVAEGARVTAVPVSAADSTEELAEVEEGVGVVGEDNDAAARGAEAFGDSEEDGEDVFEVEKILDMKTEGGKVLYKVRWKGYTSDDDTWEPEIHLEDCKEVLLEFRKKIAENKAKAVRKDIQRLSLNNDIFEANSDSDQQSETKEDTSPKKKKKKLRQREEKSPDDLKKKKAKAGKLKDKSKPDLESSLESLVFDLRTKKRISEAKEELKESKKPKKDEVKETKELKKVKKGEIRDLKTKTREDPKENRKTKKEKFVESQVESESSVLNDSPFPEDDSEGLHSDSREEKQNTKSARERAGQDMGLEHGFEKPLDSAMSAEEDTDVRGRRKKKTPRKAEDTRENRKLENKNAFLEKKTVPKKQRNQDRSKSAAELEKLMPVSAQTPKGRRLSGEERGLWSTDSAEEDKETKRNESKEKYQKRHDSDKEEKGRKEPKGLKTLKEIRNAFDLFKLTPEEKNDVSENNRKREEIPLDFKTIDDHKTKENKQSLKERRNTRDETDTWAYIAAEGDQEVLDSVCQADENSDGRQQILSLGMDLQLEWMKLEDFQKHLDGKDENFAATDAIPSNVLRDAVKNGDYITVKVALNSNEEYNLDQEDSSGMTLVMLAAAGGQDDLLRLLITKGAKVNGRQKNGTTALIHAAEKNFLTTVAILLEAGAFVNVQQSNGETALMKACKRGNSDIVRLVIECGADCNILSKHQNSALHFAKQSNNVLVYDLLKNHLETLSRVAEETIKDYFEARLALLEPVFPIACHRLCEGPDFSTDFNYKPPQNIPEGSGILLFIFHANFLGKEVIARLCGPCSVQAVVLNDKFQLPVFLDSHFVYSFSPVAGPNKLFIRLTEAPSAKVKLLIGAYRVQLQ
Chain of Chromobox protein homolog 1 (Homo sapiens) (P83916 whole entry, looked up): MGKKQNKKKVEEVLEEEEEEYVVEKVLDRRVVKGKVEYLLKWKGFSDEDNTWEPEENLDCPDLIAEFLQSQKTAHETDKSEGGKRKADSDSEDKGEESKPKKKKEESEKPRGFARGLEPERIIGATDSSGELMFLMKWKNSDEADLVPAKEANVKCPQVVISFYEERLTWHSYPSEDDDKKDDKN
Chain of D(1A) dopamine receptor (Homo sapiens) (P21728 whole entry, looked up): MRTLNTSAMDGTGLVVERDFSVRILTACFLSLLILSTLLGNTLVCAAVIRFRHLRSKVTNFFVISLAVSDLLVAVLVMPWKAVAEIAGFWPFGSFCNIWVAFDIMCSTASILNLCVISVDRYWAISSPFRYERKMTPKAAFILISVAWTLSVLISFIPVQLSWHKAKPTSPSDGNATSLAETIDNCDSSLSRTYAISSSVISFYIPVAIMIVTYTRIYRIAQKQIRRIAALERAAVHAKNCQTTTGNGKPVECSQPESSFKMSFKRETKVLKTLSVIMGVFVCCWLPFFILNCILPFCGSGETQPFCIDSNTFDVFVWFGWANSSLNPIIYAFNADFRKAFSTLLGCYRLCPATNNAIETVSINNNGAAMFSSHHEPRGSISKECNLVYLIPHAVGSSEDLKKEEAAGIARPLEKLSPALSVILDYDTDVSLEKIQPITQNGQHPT
Chain of Tumor susceptibility gene 101 protein (Homo sapiens) (Q99816 whole entry, looked up, the tested form may be a part): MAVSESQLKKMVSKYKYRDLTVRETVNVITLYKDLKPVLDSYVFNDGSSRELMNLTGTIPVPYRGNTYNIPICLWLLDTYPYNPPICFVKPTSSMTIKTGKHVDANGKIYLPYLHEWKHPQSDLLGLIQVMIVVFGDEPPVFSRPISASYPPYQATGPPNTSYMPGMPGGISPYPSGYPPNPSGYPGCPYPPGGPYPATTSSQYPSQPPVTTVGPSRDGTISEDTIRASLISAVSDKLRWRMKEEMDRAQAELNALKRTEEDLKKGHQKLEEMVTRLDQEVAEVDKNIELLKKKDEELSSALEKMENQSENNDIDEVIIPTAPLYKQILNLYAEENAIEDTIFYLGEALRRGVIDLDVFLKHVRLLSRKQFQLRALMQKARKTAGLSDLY
Chain of Beta-2 adrenergic receptor (Homo sapiens) (P07550 whole entry, looked up): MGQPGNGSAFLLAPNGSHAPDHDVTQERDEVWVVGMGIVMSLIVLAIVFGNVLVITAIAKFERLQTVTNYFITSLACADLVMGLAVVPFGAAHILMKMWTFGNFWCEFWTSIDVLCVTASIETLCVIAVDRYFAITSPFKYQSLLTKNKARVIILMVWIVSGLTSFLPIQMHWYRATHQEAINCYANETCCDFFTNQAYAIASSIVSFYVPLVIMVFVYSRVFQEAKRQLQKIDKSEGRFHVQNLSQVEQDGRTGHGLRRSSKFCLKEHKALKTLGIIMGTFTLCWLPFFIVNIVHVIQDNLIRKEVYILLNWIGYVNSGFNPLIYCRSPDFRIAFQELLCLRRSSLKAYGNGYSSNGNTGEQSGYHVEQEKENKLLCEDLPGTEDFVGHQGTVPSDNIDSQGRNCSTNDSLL

CC(=O)O[C@]1(C(C)=O)CC[C@H]2[C@@H]3C=C(Cl)C4=CC(=O)[C@@H]5C[C@@H]5[C@]4(C)[C@H]3CC[C@@]21C
2.19%: viability change [14]
inactive: outcome [1] | outcome [2] | outcome [3] | outcome [4] | Potency [5] | Potency [6] | outcome [7] | Potency [8] | Potency [9] | outcome [10] | outcome [11] | outcome [12] | Potency [13] | outcome [14] | outcome [15]

O=c1c(-c2ccc(O)cc2)coc2cc(O)ccc12
inactive: outcome [1] | outcome [2] | outcome [4] | Potency [5] | outcome [7] | Potency [8] | Potency [9] | outcome [10] | outcome [16] | outcome [11] | outcome [17] | outcome [14] | outcome [15]
active: Potency [6] 8.44 µM | Potency [13] 20.6 µM
1.29%: viability change [14]

C[N+](C)(C)CC(=O)O
inactive: outcome [1] | outcome [2] | outcome [3] | outcome [4] | Potency [5] | Potency [6] | outcome [10] | outcome [11] | outcome [17] | outcome [14] | outcome [15]
8.76%: viability change [14]

CC/C(=C(\c1ccccc1)c1ccc(OCCN(C)C)cc1)c1ccccc1
active: Potency [18] 13.1 µM | Potency [8] 17.8 µM | Potency [9] 35.5 µM
7.91%: viability change [14]
inactive: outcome [2] | Potency [5] | Potency [6] | outcome [7] | outcome [10] | outcome [16] | outcome [12] | Potency [13] | activation [19] -2.75% | outcome [14] | outcome [15]

Clc1ccc(C(c2ccc(Cl)cc2)n2cc[n+](CC(OCc3ccc(Cl)cc3Cl)c3ccc(Cl)cc3Cl)c2)cc1 (stereo unspecified)
inactive: outcome [1] | outcome [2] | outcome [3] | outcome [4] | Potency [5] | Potency [6] | outcome [10] | outcome [11] | outcome [17] | outcome [15]

CCCCC1C(=O)N(c2ccccc2)N(c2ccccc2)C1=O
-3.3%: viability change [14]
inactive: outcome [1] | outcome [2] | outcome [3] | outcome [4] | Potency [5] | Potency [6] | outcome [7] | Potency [8] | outcome [10] | outcome [16] | outcome [11] | Potency [13] | activation [19] 1.38% | outcome [14] | outcome [15]

O=C(O)Cc1cccc2ccccc12
inactive: outcome [12]

O=C(NCCN1CCOCC1)c1ccc(Cl)cc1
inactive: outcome [1] | outcome [2] | outcome [3] | outcome [4] | Potency [5] | Potency [6] | Potency [8] | outcome [10] | outcome [11] | outcome [17] | Potency [13] | outcome [14] | outcome [15]
-1.31%: viability change [14]

Cc1cnc(C(=O)O)c[n+]1[O-]
inactive: outcome [12]

O=C1Nc2ccc(Cl)cc2C(C#CC2CC2)(C(F)(F)F)O1 (stereo unspecified)
inactive: outcome [12]

CCOC(=O)O[C@]1(C(=O)OCCl)CC[C@@H]2[C@H]3CCC4=CC(=O)C=C[C@]4(C)[C@@H]3[C@@H](O)C[C@@]21C
inactive: outcome [12]

COc1cc2ncnc(Nc3ccc(F)c(Cl)c3)c2cc1OCCCN1CCOCC1
inactive: outcome [12]

COc1ccc(Cc2nccc3cc(OC)c(OC)cc23)cc1OC
inactive: outcome [1] | outcome [2] | outcome [4] | Potency [5] | outcome [10] | outcome [11] | outcome [17] | outcome [12] | Potency [13] | outcome [15]

O=c1cc(-c2ccc(O)cc2)oc2cc(O)cc(O)c12
-8.56%: viability change [14]
inactive: outcome [1] | outcome [2] | outcome [4] | Potency [5] | Potency [6] | outcome [7] | Potency [8] | Potency [9] | outcome [10] | outcome [16] | outcome [11] | outcome [17] | activation [19] 0.5% | outcome [14] | outcome [15]

C[C@@H](O)[C@H]1C(=O)N2C(C(=O)O)=C(S[C@@H]3CN[C@H](C(=O)N(C)C)C3)[C@H](C)[C@H]12
inactive: outcome [12]

CC(C)OC(=O)C(C)(C)Oc1ccc(C(=O)c2ccc(Cl)cc2)cc1
3.23%: viability change [14]
inactive: outcome [1] | outcome [2] | outcome [4] | Potency [5] | Potency [6] | outcome [7] | Potency [8] | Potency [9] | outcome [10] | outcome [16] | outcome [11] | outcome [17] | Potency [13] | outcome [14] | outcome [15]

CC1(C)CCC2=C(O1)c1ccccc1C(=O)C2=O
inactive: outcome [1] | outcome [2] | outcome [4] | outcome [7] | Potency [8] | outcome [10] | outcome [16] | outcome [11] | outcome [17] | Potency [13] | activation [19] -3.69% | outcome [15]
active: Potency [5] 18.9 µM

O=c1[nH]cnc2c1ncn2[C@H]1CC[C@@H](CO)O1
inactive: outcome [12]
